# Hit rate of the full screen: of about 320,000 compounds, about 22,000 (6.9%) were called active. Not shown: some 27% with an inconclusive outcome. The entries come from a sample that favours actives as a whole. Values without a mark were called inactive. Calls come from the whole dose curve; as a rule, active = well fitted inhibition curve with a large enough effect; inconclusive = small, poorly fitted or top-dose-only effect, or another doubt; inactive = no such curve, though single readings can be large or run the other way.
# Experiment: Primary qHTS for delayed death inhibitors of the malarial parasite plastid, 96 hour incubation
# Conditions: P. falciparum luciferase reporter growth; series mostly up to 28.7 µM; activity change, negative = inhibition: at the top concentration
# How it was run: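 96 h incubation, 37 C, 5% CO2, of luciferase-reporter P. falciparum-infected RBCs (2% hematocrit, 0.05% parasitemia final) with test compounds; endpoint luminescence.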
# % is set by controls: 0 for no effect and ±100 for the full control effect; potency is the fitted concentration of half-maximal effect.
Structure (SMILES),"activity change, negative = inhibition",Potency
Cc1ccc2cc(/C=N/NC(=O)[C@@H]3CCCN3)c(Cl)nc2c1,20.5%,–
Cc1cc(C)cc(N(CCC#N)C(=O)CN2C(=O)NC3(CCCC3)C2=O)c1,13.1%,–
CCN(CC(=O)Nc1c(F)cccc1F)C(=O)C1CCC1,12.3%,–
Cc1cc(/C=N/Nc2ccc([N+](=O)[O-])cn2)c(C)n1-c1cccc(C(=O)O)c1,20.5%,–
Cc1ccc(-c2nc3ccccc3[nH]c2=O)cc1,111%,–
CC(=O)NC1CCN(CC(=O)Nc2nccs2)CC1,-1.24%,–
CN(C)c1ccc(S(=O)(=O)NCC(=O)NCC2CCCCC2)cc1[N+](=O)[O-],2.12%,–
O=C(NC(=O)c1ccccc1)Nc1ccccc1O,37.6%,–
O=C(CCN1C(=O)[C@@H]2Cc3ccccc3CN2C1=O)NCc1ccccc1,-23.2%,–
COc1cccc(Cn2cc(/C=N/NC(=O)c3cc(O)cc(O)c3)c3ccccc32)c1,-22.1%,–
COc1cc(Cl)c(S(=O)(=O)n2cnc(C)c2)cc1Cl,13.2%,–
CN(C(=O)COC(=O)c1ccc(Br)o1)c1c(N)n(Cc2ccccc2)c(=O)[nH]c1=O,5.36%,–
CCOc1ccc(NC(=O)COc2ccc(S(=O)(=O)N3CCCC3)cc2)cc1,-2.81%,–
CC(Cc1cccs1)N(Cc1ccc(Cl)cc1)C(=O)c1ccncc1 (stereo not given),–,13.1 µM (active)
O=S1(=O)CCN(Cc2ccccc2Cl)CC1,2.72%,–
COc1cccc(/C=N/Nc2cc(C)nc(-c3ccccc3O)n2)c1O,–,0.37 µM (active)
CCOc1ccc(S(=O)(=O)N2CCC(C(=O)OCc3ccc(OC)cc3)CC2)cc1,-38.3%,–
COC(=O)c1ccc(C(NC(=O)OCc2ccccc2)/C(C)=C/[C@@H](C)C(=O)NCc2ccc(OC)c(OC)c2)cc1 (stereo not given in full),–,11.7 µM (active)
CCN(Cc1ccccc1)S(=O)(=O)c1cc2c3c(c1)CCN3C(=O)CC2,-27.2%,–
COc1ccc(C)cc1NC(=O)C(Sc1ccccc1)c1ccccc1 (stereo not given),51.7%,–
O=c1[nH]c(N2CCOCC2)nc2ccccc12,10.7%,–
S=C(NCc1ccc(Cl)cc1)NC1CCCCC1,6.71%,–
CC1=C(C(N)=O)C(c2ccc(Br)cc2)n2ncnc2N1 (stereo not given),9.45%,–
COCCNC(=O)CCCn1c(=O)c2ccccc2n(Cc2cccc([N+](=O)[O-])c2)c1=O,-27.3%,–
Nc1ccc(Nc2ccccc2)cc1,–,9.28 µM (active)

Structure (SMILES),"activity change, negative = inhibition",Potency
CCOc1ccc(NC(=S)N2CCCCCC2)cc1,-20%,–
CNC1(c2nnnn2-c2c(C)cccc2C)CCOC(C)(C)C1 (stereo not given),-24.4%,–
CCCCn1c(N)c(N2CCOCC2)c(=O)n(CC(=O)NCCc2ccccc2)c1=O,15.5%,–
O=S(=O)(Nc1n[nH]c(C(F)(F)F)n1)c1ccccc1,28.7%,–
c1ccc(-c2cc(-c3ccccc3)[nH]n2)cc1,-17.7%,–
O=S(=O)(c1ccc(SCc2ccc(Br)cc2)nc1)N1CCOCC1,-31.3%,–
Cc1c(Cl)cccc1NC(=O)NCCCN1CCCC1=O,-15.2%,–
O=C(NCC1CCCO1)c1cc2c([nH]c3ccccc32)c(-c2ccc(F)cc2)n1 (stereo not given),–,9.28 µM (active)
c1ccc(-c2cc3c(NCC4COc5ccccc5O4)ncnc3s2)cc1 (stereo not given),–,10.4 µM (active)
NC(=O)Nc1cccc(C(F)(F)F)c1,28.4%,–
C[C@H](NC(=O)C1CC(=O)N(c2ccc3c(c2)OCCO3)C1)C(=O)N1CCC(C(=O)O)CC1 (stereo not given in full),-9.53%,–
COc1ccc(C(O)(C2CCCCC2)C(CN2CCCC2)c2ccccc2)cc1 (stereo not given),-22.6%,–
O=C(CN1CCN(C2CCS(=O)(=O)C2)CC1)N1N=C(c2ccc(Cl)cc2)CC1c1ccco1 (stereo not given),70.1%,–
COc1ccc(C(=O)NC(C)Cn2nc(C)cc2C)cc1OC1CCN(C(C)=O)CC1 (stereo not given),26%,–
O=C(CSc1nc(-c2ccccc2)cs1)Nc1cccc([N+](=O)[O-])c1,–,10.4 µM (active)
COc1ccc2cc(C(=O)NCC3CCCO3)[nH]c2c1 (stereo not given),102%,–
Cc1cc(C(=O)OCC(=O)N2c3ccccc3NC(=O)C2(C)C)c(C)n1-c1ccccc1,0%,–
Cc1c(S(=O)(=O)NCc2ccccc2)c(=O)n(C)c(=O)n1C,11.9%,–
CCc1ccc(OCC2c3cc(OC)c(OC)cc3CCN2C(C)=O)cc1 (stereo not given),3.03%,–
COc1ccc(CC(NC(C)=O)C(=O)NC2CCN(C(=O)c3ccc(Cl)cc3)CC2)cc1 (stereo not given),3.33%,–
Cc1ccc(C2Nc3ccccc3C(=O)N2CCN2CCNC2=O)cc1 (stereo not given),-0.318%,–
Cc1nc([N+](=O)[O-])c(NCCCO)n1Cc1ccccc1,39.3%,–
C/C(=C\c1ccco1)CN1CCC(N2CCC(C(=O)N3CCOCC3)CC2)CC1,–,5.86 µM (active)
O=C(COC(=O)CCc1ccc(S(=O)(=O)N2CCOCC2)cc1)Nc1cccc(Cl)c1,1.04%,–
CCC1(c2ccccc2)NC(=O)N(CC(=O)Nc2ccccc2C(=O)NC2CCCC2)C1=O (stereo not given),-8.21%,–
